Calls of active or inactive are those of the source.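 How the source made its calls, unless noted: active means visually confirmed hit in the image check and inhibition above 20%; inconclusive means visually confirmed hit but inhibition not above 20%; inactive means no visual hit in the image check.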
Assay: inhibitors of TNFa-induced NFkB p65 translocation, primary screen, imaging, HUVEC, MLSMR starter and 10KST1 sets (AID 438;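 active means inhibition above 20% together with a positive visual image hit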;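 further: compound added about 3h40 before a 20 min TNFalpha stimulation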;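 on inhibition: signal is the nuclear over cytoplasmic p65 intensity ratio per well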)
Conditions: HUVEC TNFa-induced p65 nuclear translocation; cell count: measured here: nuclei count (cytotoxicity indicator), at 2.08 µM; inhibition: at 2 µM, stronger effect = higher value, 0% TNFa-plus-vehicle, 100% no-TNFa wells
With Cc1nc(SCC(=O)c2ccccc2)c(C#N)c(-c2ccco2)c1C(=O)NCc1ccco1 the inhibition was 0.8% (inactive) and the cell count was 391. For CC(=O)C(=[N+]=[N-])C(=O)NCc1ccccc1, the inhibition was -11.6% (inactive) and the cell count was 474. With CNC(=O)c1ncnnc1N(C)C(=O)NCc1ccccc1 the cell count was 506 and the inhibition was -21% (inactive). With CCCCNC(=O)c1c(N)n(/N=C/c2cccnc2)c2nc3ccccc3nc12 the cell count was 474 and the inhibition was 4.9% (inactive). With Cc1ccnc(N2CCN(c3c4c(c(C#N)c5nc6ccccc6n35)CCC4)CC2)c1 the cell count was 585 and the inhibition was -9% (inactive). For CC(C)Cc1[nH]c(=O)c(C#N)c2c1CCCC2, the cell count was 623 and the inhibition was 1.3% (inactive). In the case of CCOC(=O)c1c(C)n(C)c2ccc(OC)c(NC(=O)CN3CCCCC3)c12, the inhibition is reported as -2.7% (inactive) and the cell count is reported as 343. For CSc1nc(N)nc(SCC(=O)OC(C)C)c1C#N, the cell count was 394 and the inhibition was -11.8% (inactive). With CC(=O)N/C(=N/c1nc(C)cc(C)n1)Nc1ccc(NC(C)=O)cc1 the cell count was 647 and the inhibition was 3.8% (inactive). In the case of Cc1ccccc1OCC(O)Cn1c(N2CCN(c3ccccc3)CC2)nc2c1c(=O)[nH]c(=O)n2C (stereo not given), the cell count is reported as 519 and the inhibition is reported as -0.6% (inactive). For CCCOc1ccc(Cc2nn[nH]n2)cc1, the cell count was 665 and the inhibition was -9.9% (inactive). For CC1CN(C2CCN(C(=O)c3ccccc3Cl)CC2)CC(C)O1 (stereo not given), the cell count was 445 and the inhibition was -0.2% (inactive). For CCOc1nnnc2c1sc1nc(N3CCOCC3)c3c(c12)CC(C)(C)OC3, the cell count was 579 and the inhibition was -3.2% (inactive). With CCN(CC)CCNc1nc2c(c(=O)[nH]c(=O)n2C)n1CCOc1ccccc1 the inhibition was -1.2% (inactive) and the cell count was 501. In the case of NC(=O)CSc1c[nH]c2ccccc12, the cell count is reported as 640 and the inhibition is reported as -5.5% (inactive). With C=CCn1c(-c2ccccc2)n[nH]c1=S the cell count was 492 and the inhibition was -1.5% (inactive). For CN1C(=O)N(c2ccccc2)C(Nc2nncs2)C1(C)C (stereo not given), the cell count was 438 and the inhibition was 3.5% (inactive). With COc1ccc(/C=N/n2cncn2)cc1CSc1ccccn1 the cell count was 302 and the inhibition was -17.2% (inactive). For COc1cc([C@@H]2[C@H]3CNCC=C3C(C#N)=C(N)C2(C#N)C#N)ccc1OC(C)C, the cell count was 520 and the inhibition was -3.4% (inactive). For Nc1nnc(Cc2ccc(Cl)c(Cl)c2)s1, the cell count was 621 and the inhibition was 2.9% (inactive). For CCCOc1ccc(/C(O)=C2/C(=O)C(=O)N(CCN3CCOCC3)C2c2ccccc2)cc1 (stereo not given), the cell count was 365 and the inhibition was -10.5% (inactive). For CC(C)C1Cc2c(C#N)c(N)n(C)c(=S)c2CO1 (stereo not given), the inhibition was 1.3% (inactive) and the cell count was 548. In the case of CNC(=O)C1CC(=O)N(Cc2ccccc2)C(=Nc2ccc(OC)cc2)S1 (stereo not given), the cell count is reported as 491 and the inhibition is reported as -5.2% (inactive). In the case of CCCOc1ccc(C2NC(=O)NC2=O)cc1 (stereo not given), the inhibition is reported as -8% (inactive) and the cell count is reported as 614. With COC(=O)c1[nH]c2cc(OC)ccc2c1NC(=O)CCN1CCCC(C)(C)C1 the cell count was 350 and the inhibition was -5.3% (inactive). In the case of Cc1cc(OCCN2CCOCC2)nc2ccccc12, the cell count is reported as 358 and the inhibition is reported as -29.5% (inactive). With CC(C)Nc1nc(NC(C)C)nc(N(C)n2cnnc2)n1 the inhibition was -8.8% (inactive) and the cell count was 629. For COc1ccc(OC)c(C(O)c2coc3ccc(O)c(CN4CCOCC4)c23)c1 (stereo not given), the inhibition was -2.4% (inactive) and the cell count was 395. In the case of Cc1c([C@H]2[C@@H](CC#N)C2(C)C)c2ccccc2n1C, the inhibition is reported as -3.8% (inactive) and the cell count is reported as 637. With CC1=C(C(=O)Nc2ccccc2)C(c2ccncc2)C(C#N)=C(SCC(=O)NC(C)C)N1 (stereo not given) the inhibition was -8.3% (inactive) and the cell count was 532. For CCCCCc1ccc(-c2ccc(=O)[nH]n2)cc1, the inhibition was -1.5% (inactive) and the cell count was 455. For O=C(C1=C(O)C(=O)N(CCN2CCOCC2)C1c1cccnc1)c1cc2ccccc2o1 (stereo not given), the inhibition was 4.1% (inactive) and the cell count was 451. In the case of CCCCNC(=O)c1cc2n(n1)C(C(F)(F)F)CC(c1ccccc1)N2 (stereo not given), the inhibition is reported as -6.4% (inactive) and the cell count is reported as 519. For CCCC1C2C(=O)N(c3ccccc3OC)C(=O)C2ON1c1ccccc1 (stereo not given), the inhibition was -20.4% (inactive) and the cell count was 329. In the case of CCOC(=O)C1=C(C)NC(=O)NC1c1ccc2c(c1)OCO2 (stereo not given), the cell count is reported as 603 and the inhibition is reported as -9.5% (inactive). With O=C(c1cccc(Cl)c1)N1CCN(C(=O)c2ccccc2F)CC1 the cell count was 359 and the inhibition was -17.3% (inactive). With Cc1noc(NS(=O)(=O)c2ccc(NC(=O)COc3ccccc3)cc2)c1C the cell count was 641 and the inhibition was -10.1% (inactive). With Cc1nc(NCCN)c(C#N)c2c1COC(C)(C)C2 the inhibition was -1.2% (inactive) and the cell count was 666. For Cn1c(=NCC(O)COc2ccccc2)sc2ccccc21 (stereo not given), the inhibition was 7.1% (inactive) and the cell count was 482. With COc1ccc(-c2nn3c(C4CCCCC4)nnc3s2)cc1OC the cell count was 580 and the inhibition was -19.9% (inactive).

Assay: endothelial E-selectin expression blockers – imaging, HUVEC, immunofluorescence, MLSMR starter and 10KST1 sets, primary screen (AID 487);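 on inhibition: signal is fraction of cell area covered by stained E-selectin grains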;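 on nuclei count: 100% = median nuclei count of all wells on the same plate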
Conditions: HUVEC TNFalpha-induced E-selectin immunofluorescence imaging, at 2 µM; inhibition: stronger effect = higher value; nuclei count: measured here: cell number, toxicity
In the case of Cc1nc(SCC(=O)c2ccccc2)c(C#N)c(-c2ccco2)c1C(=O)NCc1ccco1, the inhibition is reported as 17.3% (inactive) and the nuclei count is reported as 138%. In the case of CC(=O)C(=[N+]=[N-])C(=O)NCc1ccccc1, the inhibition is reported as -71.5% (inactive) and the nuclei count is reported as 95.4%. With CNC(=O)c1ncnnc1N(C)C(=O)NCc1ccccc1 the nuclei count was 134% and the inhibition was -54.6% (inactive). With CCCCNC(=O)c1c(N)n(/N=C/c2cccnc2)c2nc3ccccc3nc12 the nuclei count was 139% and the inhibition was -130% (inactive). In the case of Cc1ccnc(N2CCN(c3c4c(c(C#N)c5nc6ccccc6n35)CCC4)CC2)c1, the inhibition is reported as -90.1% (inactive) and the nuclei count is reported as 135%. In the case of CC(C)Cc1[nH]c(=O)c(C#N)c2c1CCCC2, the inhibition is reported as 2.8% (inactive) and the nuclei count is reported as 155%. With CCOC(=O)c1c(C)n(C)c2ccc(OC)c(NC(=O)CN3CCCCC3)c12 the inhibition was -15% (inactive) and the nuclei count was 132%. For CSc1nc(N)nc(SCC(=O)OC(C)C)c1C#N, the inhibition was -26.4% (inactive) and the nuclei count was 76.9%. In the case of CC(=O)N/C(=N/c1nc(C)cc(C)n1)Nc1ccc(NC(C)=O)cc1, the nuclei count is reported as 154% and the inhibition is reported as -35% (inactive). For Cc1ccccc1OCC(O)Cn1c(N2CCN(c3ccccc3)CC2)nc2c1c(=O)[nH]c(=O)n2C (stereo not given), the nuclei count was 134% and the inhibition was -227% (inactive). With CCCOc1ccc(Cc2nn[nH]n2)cc1 the nuclei count was 154% and the inhibition was -18.7% (inactive). With CC1CN(C2CCN(C(=O)c3ccccc3Cl)CC2)CC(C)O1 (stereo not given) the nuclei count was 151% and the inhibition was -214% (inactive). In the case of CCOc1nnnc2c1sc1nc(N3CCOCC3)c3c(c12)CC(C)(C)OC3, the nuclei count is reported as 116% and the inhibition is reported as -78.7% (inactive). With CCN(CC)CCNc1nc2c(c(=O)[nH]c(=O)n2C)n1CCOc1ccccc1 the nuclei count was 135% and the inhibition was -206% (inactive). In the case of NC(=O)CSc1c[nH]c2ccccc12, the inhibition is reported as 73.3% (inactive) and the nuclei count is reported as 169%. With C=CCn1c(-c2ccccc2)n[nH]c1=S the inhibition was 71% (active) and the nuclei count was 124%. With CN1C(=O)N(c2ccccc2)C(Nc2nncs2)C1(C)C (stereo not given) the nuclei count was 167% and the inhibition was -58.9% (inactive). With COc1ccc(/C=N/n2cncn2)cc1CSc1ccccn1 the inhibition was -137% (inactive) and the nuclei count was 114%. For COc1cc([C@@H]2[C@H]3CNCC=C3C(C#N)=C(N)C2(C#N)C#N)ccc1OC(C)C, the nuclei count was 156% and the inhibition was -13.2% (inactive). For Nc1nnc(Cc2ccc(Cl)c(Cl)c2)s1, the inhibition was 33.3% (inactive) and the nuclei count was 174%. With CCCOc1ccc(/C(O)=C2/C(=O)C(=O)N(CCN3CCOCC3)C2c2ccccc2)cc1 (stereo not given) the nuclei count was 144% and the inhibition was -132% (inactive). With CC(C)C1Cc2c(C#N)c(N)n(C)c(=S)c2CO1 (stereo not given) the nuclei count was 134% and the inhibition was -204% (inactive). For CNC(=O)C1CC(=O)N(Cc2ccccc2)C(=Nc2ccc(OC)cc2)S1 (stereo not given), the nuclei count was 127% and the inhibition was -228% (inactive). For CCCOc1ccc(C2NC(=O)NC2=O)cc1 (stereo not given), the nuclei count was 113% and the inhibition was -260% (inactive). With COC(=O)c1[nH]c2cc(OC)ccc2c1NC(=O)CCN1CCCC(C)(C)C1 the inhibition was -2.2% (inactive) and the nuclei count was 153%. For Cc1cc(OCCN2CCOCC2)nc2ccccc12, the inhibition was -231% (inactive) and the nuclei count was 135%. For CC(C)Nc1nc(NC(C)C)nc(N(C)n2cnnc2)n1, the nuclei count was 188% and the inhibition was 27.2% (inactive). In the case of COc1ccc(OC)c(C(O)c2coc3ccc(O)c(CN4CCOCC4)c23)c1 (stereo not given), the inhibition is reported as -6.2% (inactive) and the nuclei count is reported as 142%. For Cc1c([C@H]2[C@@H](CC#N)C2(C)C)c2ccccc2n1C, the inhibition was -51.3% (inactive) and the nuclei count was 153%. With CC1=C(C(=O)Nc2ccccc2)C(c2ccncc2)C(C#N)=C(SCC(=O)NC(C)C)N1 (stereo not given) the nuclei count was 162% and the inhibition was -82.1% (inactive). In the case of CCCCCc1ccc(-c2ccc(=O)[nH]n2)cc1, the nuclei count is reported as 107% and the inhibition is reported as -85% (inactive). For O=C(C1=C(O)C(=O)N(CCN2CCOCC2)C1c1cccnc1)c1cc2ccccc2o1 (stereo not given), the inhibition was -45.7% (inactive) and the nuclei count was 168%. For CCCCNC(=O)c1cc2n(n1)C(C(F)(F)F)CC(c1ccccc1)N2 (stereo not given), the nuclei count was 107% and the inhibition was -41.1% (inactive). In the case of CCCC1C2C(=O)N(c3ccccc3OC)C(=O)C2ON1c1ccccc1 (stereo not given), the inhibition is reported as -107% (inactive) and the nuclei count is reported as 93.8%. For CCOC(=O)C1=C(C)NC(=O)NC1c1ccc2c(c1)OCO2 (stereo not given), the inhibition was -11.9% (inactive) and the nuclei count was 154%. In the case of O=C(c1cccc(Cl)c1)N1CCN(C(=O)c2ccccc2F)CC1, the inhibition is reported as -357% (inactive) and the nuclei count is reported as 113%. With Cc1noc(NS(=O)(=O)c2ccc(NC(=O)COc3ccccc3)cc2)c1C the inhibition was 29.8% (inactive) and the nuclei count was 182%. For Cc1nc(NCCN)c(C#N)c2c1COC(C)(C)C2, the inhibition was -117% (inactive) and the nuclei count was 165%. For Cn1c(=NCC(O)COc2ccccc2)sc2ccccc21 (stereo not given), the inhibition was -85.2% (inactive) and the nuclei count was 167%. With COc1ccc(-c2nn3c(C4CCCCC4)nnc3s2)cc1OC the inhibition was -19.9% (inactive) and the nuclei count was 159%.

Source: PubChem BioAssay
